ATXN2 expr inh: ATXN2 expression inhibition; AID 1745845; Potency, µM (titrated, usually from 57 µM), for inactives: top-dose activity change, negative = inhibition, hits mostly inhibitors; HEK-293 ATXN2-luciferase reporter, luminescence, 24 h; 0.72% of 360,000 active; also: potency is read from the fitted curve at half-maximal effect; % is scaled to controls: 0 for no effect and ±100 for the full control effect; nearly all actives have a fitted effect of over 55% in size
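ATXN2-luciferase reporter cells (luciferase flanked by upstream and downstream ATXN2 gene portions) were treated 24 h at 37 °C with compounds at up to 57 uM. SteadyGlo luminescence gave expression; GF-AFC fluorescence gave viability.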
S2 tox: viability counter-screen for ATXN expression inhibitors; Potency, µM (series often up to 56.7 µM), usual class: cytotoxic; S2 cells (HEK-293 line with an ATXN2-luciferase reporter) viability, CellTiter-Fluor protease fluorescence, 24 h; 0.49% of 400,000 active; also: potency is read from the fitted curve at half-maximal effect; nearly all actives have a fitted effect of over 40% in size
D3 ag: agonists of human D3 dopamine receptor; P35462; D3R DiscoveRx beta-arrestin cells, luminescence, 90 min; max activation, %; 0.58% of 410,000 active; AID 652048; in the data active = max activation above about 30%; also: 0% is about no effect
Target sequence (P35462 whole entry, looked up): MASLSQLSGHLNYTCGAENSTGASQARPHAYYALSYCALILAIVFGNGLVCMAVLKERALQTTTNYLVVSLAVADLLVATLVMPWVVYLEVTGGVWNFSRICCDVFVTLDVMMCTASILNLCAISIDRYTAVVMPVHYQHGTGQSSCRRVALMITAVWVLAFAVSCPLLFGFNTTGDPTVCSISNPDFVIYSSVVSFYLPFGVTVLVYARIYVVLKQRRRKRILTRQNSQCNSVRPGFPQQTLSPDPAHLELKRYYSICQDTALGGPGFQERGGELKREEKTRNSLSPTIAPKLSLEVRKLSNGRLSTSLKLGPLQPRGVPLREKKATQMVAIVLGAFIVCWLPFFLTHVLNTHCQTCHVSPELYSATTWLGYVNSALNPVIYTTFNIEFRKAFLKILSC
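Cells at 1500/well, incubated overnight, then treated with pinned compounds (dopamine as control) for 90 min at 37 degrees C. DiscoveRx reagent added for 30 - 60 minutes at room temperature; luminescence read.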
IL1B secr inh: inflammasome signaling inhibition, IL-1 beta readout; THP-1 LPS/ATP IL-1B secretion, AlphaLISA, 16 h; active compounds read low; activity change, % at 57.5 µM; 4.7% of 360,000 active; in the data active = activity change below about -50%; inconclusive = mostly about -30% to -49%; also: % is scaled to controls: 0 for no effect and ±100 for the full control effect
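Secreted IL-1B measured by AlphaLISA bead assay after 16 h compound exposure of THP-1 cells; compounds (final up to 57.5 uM) added 1 h before LPS (250 ng/mL) and ATP (1.25 mM) stimulation; lower signal means less secretion.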
DRD3 antagonist: blocks the human D3 dopamine receptor. D3R cells, DiscoveRx beta-arrestin luminescence, antagonist mode; active compounds read low. 2.5% of 360,000 active. max response, negative = inhibition, %. AID 652054; in the data active = max response below about -50%; inconclusive = no clear call, values can overlap the other calls; also: % is scaled to controls: 0 for no effect and ±100 for the full control effect
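Cells expressing the human receptor were seeded at 1500 cells/well, incubated overnight at 37 degrees C in 5% CO2, then exposed to library compounds with dopamine controls for 90 minutes at 37 degrees C before luminescent detection.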
a7 integrin act: activates integrin-mediated alleviation for muscular dystrophy; alpha7betagal myoblasts, beta-gal FDG fluorescence, 48 h; Potency, µM (series often up to 38.3 µM), for the others: at the top dose activation, actives largely listed as activators; 0.064% of 350,000 active; AID 624291;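 also: potency is read from the fitted curve at half-maximal effect; 100% = response of the positive control SU9516; nearly all actives have a fitted effect of over 60% in size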
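alpha7betagal+/- myoblasts (passage 13, 250/well) treated 48 h at 37C with compounds at 1:260 dilution of DMSO stock. Lysed, then beta-galactosidase activity read as FDG fluorescence (ex 480/em 540) after 30 min, with pre-read for autofluorescence.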
* hit, by the source's call; i = inactive; ? = inconclusive; / = no result given. This is a sample that favours compounds with a hit; in the whole collection about 7% have one here. Unless noted, calls follow the shape of the dose curve; as a rule, active = well fitted curve in the direction sought with a large enough effect; inconclusive = small, poorly fitted or top-dose-only effect, or another doubt; inactive = no such curve, though single readings can be large; an effect the other way counts as inactive or inconclusive.

SMILES | ATXN2 expr inh | S2 tox | D3 ag | IL1B secr inh | DRD3 antagonist | a7 integrin act
CN(C(=O)COC(=O)c1ccccc1Nc1ccccc1)c1c(N)n(Cc2ccccc2)c(=O)[nH]c1=O | ? | i | -4 | -63* | 13 | -32%
Cc1ccccc1CN(c1ccc(C(=O)NCCC2=CCCCC2)cc1)S(C)(=O)=O | -18% | i | -11 | 39 | -16 | 15%
COCCCNC(=O)C1CCN(Cc2cc3ccccc3n2Cc2cccc(Cl)c2)CC1 | ? | ? | -8 | / | / | /
CCOc1cc(CNCCO)cc(Br)c1OCc1cccs1 | ? | ? | -4 | -60* | -14 | -50%
CCn1c(=O)cc(SCC(=O)NCc2ccc(OC)cc2OC)c2ccccc21 | 0% | i | 6 | / | / | /
O/N=C1\CCc2cc(Cl)ccc21 | 7% | i | 1 | 13 | -11 | 13%
COc1ccc(CN2CCSCC2)c(OC)c1C | 4% | i | 7 | 9 | -1 | 3%
CC(NS(=O)(=O)c1ccc(Br)cc1)C(c1cccs1)N1CCN(C)CC1 (stereo not given) | -10% | i | -10 | -9 | -52* | -54%
CCc1nn(CC(=O)NCc2ccccc2Cl)c(=O)c2cccn12 | 15% | ? | 7 | 36 | 19 | -21%
C[C@H](O)C#Cc1cnc2c(c1)C(=O)N([C@H](C)CO)C[C@@H](C)[C@H](CN(C)C(=O)Nc1ccc(C(F)(F)F)cc1)O2 | -5% | i | -9 | ? | 0 | -15%
O=C(c1ccccc1)c1nn(-c2ccccc2)c(=O)cc1C(F)(F)F | ? | i | 4 | -88* | 15 | -47%
COc1cc(CN2CCCCC2)ccc1OCc1ccccc1 | 25% | i | -16 | -15 | 22 | 0%
COc1ccccc1Cc1c(-c2ccco2)nc2c(C)cc(Br)cn12 | 8.9µM* | ? | -16 | -13 | -92* | /
CC(=O)C1=C(c2cccc([N+](=O)[O-])c2)N(C(C)=O)n2c(C)nnc2S1 | ? | ? | -11 | -98* | ? | -9%
Cc1ccc(/C=N/Nc2nc3ccccc3[nH]2)s1 | -27% | ? | -2 | -108* | -17 | 15%
CCN1CCN(Cc2ccc(NC(=O)c3ccc(C)c(NC(=O)c4csc(-c5ccncc5)n4)c3)cc2C(F)(F)F)CC1 | 0% | ? | -21 | 0 | -26 | -3%
CCc1ccc(NC(=O)C2CCN(S(=O)(=O)c3cccs3)CC2)cc1 | -2% | i | 3 | -80* | 0 | -35%
CCOC(=O)c1ccc2c(c1)n(CC)c(/C=C/Nc1ccccc1)[n+]2CC | ? | 11µM* | -20 | 0 | ? | -64%
COc1ccc2nc(NC(=O)CSC3=NCCS3)sc2c1 | 14% | i | -3 | -58* | ? | -29%
CCc1ccc(CN(C)C(=O)c2cc(COc3cc(C)c(Cl)c(C)c3)on2)nc1 | ? | i | -5 | 0 | 6 | 0%
CC(C)C[C@@H](CNCC(=O)[C@H](CC(=O)O)NC(=O)c1[nH]cnc1C(=O)N[C@H](CN)CC(C)C)NC(=O)c1nc[nH]c1C(=O)N[C@@H](Cc1ccccc1)C(=O)O | 0% | i | -45 | 5 | -72* | -18%
Cc1ccc(/C=C/C(=O)N2CCCC(C(N)=O)C2)o1 (stereo not given) | 9% | i | 1 | 5 | 3 | -19%
COC(=O)c1ccc(/C=C(/NC(=O)c2ccccc2)C(=O)N2CCOCC2)cc1 | 11% | i | 5 | -4 | -4 | 26%
COc1ccccc1OCCC(=O)Nc1nc(C)cs1 | / | ? | 7 | -23 | 0 | -9%
OCCNCc1cccc(OCc2ccc(Cl)cc2)c1 | -27% | i | -16 | -56* | -30 | -48%
C=CC[n+]1c(-c2ccc(Cl)cc2Cl)csc1Nc1ccc(NC(C)=O)cc1 | ? | ? | -18 | -80* | ? | 12%
CC1(C)CC2(OC2c2ccccc2[N+](=O)[O-])C(=O)c2ccccc21 (stereo not given) | / | i | 1 | 3 | -6 | -12%
N#CC1=CN(Cc2ccccc2)C=C(/C=N/Nc2ccccc2)C1 | -12% | / | 8 | -80* | -1 | -3%
CC1CN(C(=O)CCC(=O)NCCCN2CCN(Cc3ccccc3)CC2)c2cc(Cl)ccc2O1 (stereo not given) | -26% | i | -2 | -22 | -90* | -28%
